“And” between values parts separate entries of the source, which are not always exact repeats. Equal values may be shown once. The source made the active and inactive calls. Rule for the calls: active = hit-call score of the fitted dose curve at least 0.9, where 1 is the maximum; inactive = score below 0.9.

Read-out in this test: urokinase plasminogen activator (uPA), PLAU (gene 5328)
Description: BSK_BE3C_uPA: BioMAP Diversity Plus: BE3C Assay for urokinase plasminogen activator (uPA) Biomarker Activity (AID 2283038).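 For outcome: uPA read one day after compound addition.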 The conditions noted are these: primary human bronchial epithelial cells; actives raise or lower the signal. How it is done: BSK_BE3C is a cell-based, multiplexed-readout assay that uses bronchial epithelial cell, a human lung primary cell, with measurements taken at 24 hours after chemical dosing in a 96-well plate.BSK_BE3CA is an assay component measured in the BSK_BE3C assay. It measures uPA antibody related to regulation of gene expression using ELISA technology.Data from the assay component BSK_BE3CA was analyzed into 1 assay endpoint. This assay endpoint, BSK_BE3CA, was analyzed with bidirectional fitting relative to DMSO as the negative control and baseline of activity. Using a type of binding reporter, gain or loss-of-signal activity can be used to understand changes in the signaling as they relate to the gene PLAU. Furthermore, this assay endpoint can be referred to as a primary readout, because this assay has produced multiple assay endpoints where this one serves a signaling function. To generalize the intended target to other relatable targets, this assay endpoint is annotated to the protease intended target family, where the subfamily is serine protease.
The levels of cell surface (or secreted, indicated by the prefix "s") biomarker endpoints were measured by ELISA. Overt cytotoxicity to cells in confluent adherent cultures (all systems other than the BT system) was assessed by measuring total protein levels using sulforhodamine B (SRB) staining in parallel cultures at the time of biomarker measurements, indicated as SRB endpoints. For proliferation assays for adherent cell types, individual cell types are cultured at sub-confluence and relative cell numbers quantified by SRB staining at time points optimized for each system (48 h: 3C and CASM3C systems; 72 h: BT and HDF3CGF systems; 96 h: SAg system). SRB was performed by staining cells with 0.1% SRB after fixation with 10% TCA and reading wells at 560 nm.Viability and proliferation of PBMC (T cells) was quantified by Alamar Blue reduction for the SAg and BT systems. For PBMC viability (referred to as PBMC Cytotoxicity within the assay endpoint names), cells were plated (75,000/well in a 96-well plate) and then chemical samples added for 1 h before addition of activators, SEB and TSST-1 (20 ng/mL final concentration each). Cells were incubated for 90 h. Then, Alamar Blue (20 uL/well) (Invitrogen, Cat DAL1100) was added for 6 h, and the plates were read with a fluorescence microplate reader at 546/580 nm (excitation/emission). For PBMC proliferation, cells were plated and activated as above but incubated for only 16 h prior to addition of Alamar Blue. Plates were read after 6 h.
For the molecule `OCC(F)(F)C(F)(F)C(F)(F)C(F)(F)C(F)(F)C(F)F`, the result was inactive.

For `O[Si](c1ccccc1)(c1ccccc1)c1ccccc1`, the outcome was inactive.

In the case of `C=CC(=O)OCC(F)(F)C(F)(F)C(F)(F)C(F)(F)C(F)(F)C(F)(F)C(F)(F)F`, the outcome was inactive.

In the case of `CCc1c(Br)c(Br)c(Br)c(Br)c1Br`, the outcome was inactive.

The AC50 is the concentration at which the activity in the assay is half-maximal. As for `O=C(Cl)C(F)(F)C(F)(F)C(F)(F)C(F)(F)C(F)(F)C(F)(F)C(F)(F)C(F)(F)F`, the AC50 is 51.7 µM (active) and 48.2 µM (active) and 47.1 µM (active).

In the case of `O=C(O)C(F)(F)C(F)(F)F`, the result was inactive.

On to `FC(F)(I)C(F)(F)C(F)(F)C(F)(F)I`, for which the result was inactive.

Turning to `OCCCC(F)(F)C(F)(F)C(F)(F)C(F)(F)C(F)(F)C(F)(F)C(F)(F)F`, the AC50 was 46.5 µM (active) and 47.5 µM (active).

With `O=P(O)(O)OCCC(F)(F)C(F)(F)C(F)(F)C(F)(F)C(F)(F)C(F)(F)F`, the result was inactive.

Take `C=CC/C=C/C/C=C/C/C=C/C`: the outcome was inactive.

As to `FC(F)(F)C(F)(F)C(F)(F)C(F)(F)C(F)(F)C(F)(F)C(F)(F)Br`, the result was inactive.

Regarding `O=C(O)C(F)(OC(F)(F)C(F)(OC(F)(F)C(F)(F)C(F)(F)F)C(F)(F)F)C(F)(F)F` (stereo not given), the outcome was inactive.

On to `CO[Si](OC)(c1ccccc1)c1ccccc1`, for which the result was inactive.

With `O=C(O)C(F)(F)C(F)(F)C(F)(F)C(F)(F)C(F)(F)C(F)(F)C(F)(F)C(F)(F)C(F)(F)C(F)(F)C(F)(F)C(F)(F)C(F)(F)F`, the outcome was inactive.

In the case of `O=S(=O)(OCC(F)F)C(F)(F)F`, the result was inactive.

With `FC1CC(F)(F)C(F)(F)C1(F)F` (stereo not given), the result was inactive.

With `C=C(C)C(=O)OCC(F)(F)C(F)(F)C(F)(F)C(F)(F)C(F)(F)C(F)(F)C(F)(F)F`, the outcome was inactive.

`O=C(O)C(F)(F)C(F)(F)C(F)(F)C(F)(F)C(F)(F)C(F)(F)C(F)(F)C(F)(F)Cl`: the AC50 is 45.7 µM (active) and 45.8 µM (active).

For `O=C(O)C(F)(OC(F)(F)C(F)(OC(F)(F)C(F)(OC(F)(F)C(F)(F)C(F)(F)F)C(F)(F)F)C(F)(F)F)C(F)(F)F` (stereo not given), the result was inactive.

Turning to `CCCCCCCOC(=O)c1ccccc1C(=O)OCCCCCCC`, the result was inactive.

In the case of `O=S(=O)(O)C(F)(F)C(F)(F)C(F)(F)C(F)(F)C(F)(F)C(F)(F)C(F)(F)F`, the result was inactive.

As to `O=C(O)C(F)(F)C(F)(F)OC(F)(F)F`, the result was inactive.

Take `N=C(N)C(F)(F)C(F)(F)C(F)(F)C(F)(F)C(F)(F)C(F)(F)C(F)(F)F`: the outcome was inactive.

`FC(F)(F)C(F)(F)CNCC(F)(F)C(F)(F)F`: the outcome was inactive.

For `CCN(CC)c1ccc2c(C)cc(=O)oc2c1`, the result was inactive.

Take `CCCCCCOC(=O)c1ccccc1O`: the outcome was inactive.

On to `OCC(F)(F)C(F)(F)C(F)(F)C(F)(F)C(F)(F)C(F)(F)F`, for which the result was inactive.

Consider `Nc1ccc([N+](=O)[O-])cc1O`, for which the result was inactive.

Regarding `OCC(F)(F)C(F)(F)C(F)(F)F`, the result was inactive.

Turning to `O=C(O)C(F)(F)C(F)(F)C(F)(F)F`, the outcome was inactive.

`NC(=O)C(F)(F)C(F)(F)C(F)(F)C(F)(F)F`: the outcome was inactive.

Take `C=CC(=O)OCC(F)(F)C(F)(F)C(F)(F)C(F)(F)COC(=O)C=C`: the AC50 is 8.4 µM (active) and 8.81 µM (active).

Consider `C=CC(F)(F)C(F)(F)C(F)(F)C(F)(F)C(F)(F)C(F)(F)C(F)(F)C(F)(F)F`, for which the result was inactive.

For the molecule `FC(F)(Br)C(F)(F)C(F)(F)C(F)(F)C(F)(F)C(F)(F)Br`, the outcome was inactive.

Consider `FC(F)(F)C(F)(F)C(F)(F)CI`, for which the outcome was inactive.

As for `Oc1ccc(Nc2ccccc2)cc1`, the result was inactive.

Consider `O=S(=O)(OCCOC(F)(F)F)C(F)(F)F`, for which the outcome was inactive.

Turning to `O=C(O)C(F)(F)C(F)(F)C(F)(F)C(F)(F)C(F)(F)C(F)(F)C(F)(F)C(F)(F)C(F)(F)C(F)(F)C(F)(F)C(F)(F)F`, the result was inactive.

For `CCCCCCCCCCCCCCCC[N+](C)(C)Cc1ccccc1`, the AC50 is 13.2 µM (active).

On to `CCCCC(CC)COP(=O)(O)OCC(CC)CCCC` (stereo not given), for which the result was inactive.

The record behind these values is PubChem BioAssay (EPA / NIEHS).
